Measured values published in PubChem BioAssay AID1159580 (chemical genetic matrix, 2015).
The whole screen tested about 5,500 compounds, of which about 2,000 (36%) were called active. Another 18% or so got no clear call; they are omitted. Rule as the data show it: active = normalized growth mostly below about 0.91 (no sharp cut-off); inconclusive = no clear call, values can overlap the other calls; inactive = mostly above about 0.92. This is one part of the list.

Experiment: chemical genetic growth profiling, strain panel (AID 1159580);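 also: tested at 20 µM; growth read once vehicle control cultures reached saturation at 30 °C; 1 = growth at the plate median or of vehicle wells; lower values mean less growth of the strain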
Settings: growth OD

Measured: normalized growth

NC(=O)N/N=C\c1ccc([N+](=O)[O-])o1
inactive: S. cerevisiae deletion strains, locus YJR066W, strain TOR1, stronger effect = lower value 0.911 | S. cerevisiae deletion strains, locus YKL009W, strain mrt4, stronger effect = lower value 0.979 | S. cerevisiae deletion strains, locus YKL068W, stronger effect = lower value 0.994 | S. cerevisiae deletion strains, locus YKL085W, strain MDH1 (second series), stronger effect = lower value 0.987 | S. cerevisiae deletion strains, locus YKL085W, strain MDH1, stronger effect = lower value 0.987 | S. cerevisiae deletion strains, locus YKL160W, strain elf1, stronger effect = lower value 0.983 | S. cerevisiae deletion strains, locus YKL190W, strain CNB1, stronger effect = lower value 1.02 | S. cerevisiae deletion strains, locus YKR001C, strain vps1, stronger effect = lower value 0.95 | S. cerevisiae deletion strains, locus YKR026C, strain gcn3, stronger effect = lower value 1 | S. cerevisiae deletion strains, locus YKR091W, strain srl3, stronger effect = lower value 0.991 | S. cerevisiae deletion strains, locus YLL001W, strain dnm1, stronger effect = lower value 0.995 | S. cerevisiae deletion strains, locus YLL026W, stronger effect = lower value 0.999 | S. cerevisiae deletion strains, locus YLL041C, strain sdh2, stronger effect = lower value 0.995 | S. cerevisiae deletion strains, locus YLR027C, strain aat2, stronger effect = lower value 1 | S. cerevisiae deletion strains, locus YLR039C, strain RIC1, stronger effect = lower value 1.03 | S. cerevisiae deletion strains, locus YLR058C, strain SHM2, stronger effect = lower value 0.994 | S. cerevisiae deletion strains, locus YLR102C, strain apc9, stronger effect = lower value 0.984 | S. cerevisiae deletion strains, locus YLR113W, strain HOG1, stronger effect = lower value 1 | S. cerevisiae deletion strains, locus YLR221C, strain rsa3, stronger effect = lower value 0.975 | S. cerevisiae deletion strains, locus YLR258W, strain gsy2, stronger effect = lower value 0.998 | S. cerevisiae deletion strains, locus YLR262C, strain YPT6 (second series), stronger effect = lower value 1.01 | S. cerevisiae deletion strains, locus YLR262C, strain YPT6, stronger effect = lower value 1.03 | S. cerevisiae deletion strains, locus YLR268W, strain sec22, stronger effect = lower value 0.969 | S. cerevisiae deletion strains, locus YLR320W, strain mms22, stronger effect = lower value 0.98 | S. cerevisiae deletion strains, locus YLR330W, strain CHS5, stronger effect = lower value 0.998 | S. cerevisiae deletion strains, locus YLR342W, strain FKS1 (second series), stronger effect = lower value 1.03 | S. cerevisiae deletion strains, locus YLR342W, strain FKS1, stronger effect = lower value 1 | S. cerevisiae deletion strains, locus YLR357W, strain rsc2, stronger effect = lower value 0.97 | S. cerevisiae deletion strains, locus YLR370C, strain arc18, stronger effect = lower value 0.997 | S. cerevisiae deletion strains, locus YLR371W, strain rom2, stronger effect = lower value 0.986 | S. cerevisiae deletion strains, locus YLR384C, strain iki3, stronger effect = lower value 1.01 | S. cerevisiae deletion strains, locus YLR418C, strain cdc73, stronger effect = lower value 0.904 | S. cerevisiae deletion strains, locus YML016C, strain PPZ1, stronger effect = lower value 1 | S. cerevisiae deletion strains, locus YML032C, strain rad52, stronger effect = lower value 0.938 | S. cerevisiae deletion strains, locus YML120C, strain ndi1, stronger effect = lower value 1.02 | S. cerevisiae deletion strains, locus YML124C, strain tub3, stronger effect = lower value 0.993 | S. cerevisiae deletion strains, locus YMR058W, strain fet3, stronger effect = lower value 0.961 | S. cerevisiae deletion strains, locus YMR078C, strain ctf18, stronger effect = lower value 0.994 | S. cerevisiae deletion strains, locus YMR125W, strain sto1, stronger effect = lower value 0.993 | S. cerevisiae deletion strains, locus YMR129W, stronger effect = lower value 1 | S. cerevisiae deletion strains, locus YMR205C, strain PFK2, stronger effect = lower value 1.02 | S. cerevisiae deletion strains, locus YMR223W, strain ubp8, stronger effect = lower value 0.97 | S. cerevisiae deletion strains, locus YMR231W, strain pep5, stronger effect = lower value 0.993 | S. cerevisiae deletion strains, locus YMR307W, strain GAS1, stronger effect = lower value 1.01 | S. cerevisiae deletion strains, locus YNL067W, strain RPL9B, stronger effect = lower value 1.01 | S. cerevisiae deletion strains, locus YNL071W, strain lat1, stronger effect = lower value 0.99 | S. cerevisiae deletion strains, locus YNL128W, strain TEP1, stronger effect = lower value 1.03 | S. cerevisiae deletion strains, locus YNL153C, strain GIM3, stronger effect = lower value 1.01 | S. cerevisiae deletion strains, locus YNL183C, strain NPR1, stronger effect = lower value 0.919 | S. cerevisiae deletion strains, locus YNL209W, strain ssb2, stronger effect = lower value 0.994 | S. cerevisiae deletion strains, locus YNL233W, strain BNI4, stronger effect = lower value 0.998 | S. cerevisiae deletion strains, locus YNL248C, strain rpa49, stronger effect = lower value 0.967 | S. cerevisiae deletion strains, locus YNL250W, strain rad50, stronger effect = lower value 0.97 | S. cerevisiae deletion strains, locus YNL271C, strain bni1, stronger effect = lower value 0.999 | S. cerevisiae deletion strains, locus YNL298W, strain CLA4, stronger effect = lower value 0.986 | S. cerevisiae deletion strains, locus YNL307C, strain MCK1, stronger effect = lower value 0.995 | S. cerevisiae deletion strains, locus YNL322C, strain KRE1 (second series), stronger effect = lower value 0.997 | S. cerevisiae deletion strains, locus YNR049C, strain mso1, stronger effect = lower value 0.995 | S. cerevisiae deletion strains, locus YNR052C, strain pop2, stronger effect = lower value 0.989 | S. cerevisiae deletion strains, locus YOL006C, strain TOP1, stronger effect = lower value 1.06 | S. cerevisiae deletion strains, locus YOL012C, strain htz1 0.96 | S. cerevisiae deletion strains, locus YOL147C, strain pex11, stronger effect = lower value 0.988 | S. cerevisiae deletion strains, locus YOR001W, strain rrp6, stronger effect = lower value 1.01 | S. cerevisiae deletion strains, locus YOR061W, strain CKA2, stronger effect = lower value 0.994 | S. cerevisiae deletion strains, locus YOR069W, strain VPS5, stronger effect = lower value 1 | S. cerevisiae deletion strains, locus YOR070C, strain gyp1, stronger effect = lower value 0.998 | S. cerevisiae deletion strains, locus YOR080W, strain dia2, stronger effect = lower value 1.01 | S. cerevisiae deletion strains, locus YOR083W, strain WHI5, stronger effect = lower value 0.963 | S. cerevisiae deletion strains, locus YOR106W, strain vam3, stronger effect = lower value 0.983 | S. cerevisiae deletion strains, locus YOR136W, strain idh2, stronger effect = lower value 0.984 | S. cerevisiae deletion strains, locus YOR144C, strain elg1, stronger effect = lower value 0.989 | S. cerevisiae deletion strains, locus YOR184W, strain ser1, stronger effect = lower value 0.989 | S. cerevisiae deletion strains, locus YOR231W, strain MKK1, stronger effect = lower value 0.95 | S. cerevisiae deletion strains, locus YOR265W, strain rbl2, stronger effect = lower value 0.996 | S. cerevisiae deletion strains, locus YOR270C, strain vph1, stronger effect = lower value 0.972 | S. cerevisiae deletion strains, locus YOR290C, strain snf2, stronger effect = lower value 0.986 | S. cerevisiae deletion strains, locus YOR316C, strain cot1, stronger effect = lower value 0.992 | S. cerevisiae deletion strains, locus YPL051W, strain arl3, stronger effect = lower value 0.966 | S. cerevisiae deletion strains, locus YPL078C, strain atp4, stronger effect = lower value 0.991 | S. cerevisiae deletion strains, locus YPL106C, strain sse1, stronger effect = lower value 0.956 | S. cerevisiae deletion strains, locus YPL240C, strain hsp82, stronger effect = lower value 1.01 | S. cerevisiae deletion strains, locus YPL241C, strain CIN2, stronger effect = lower value 1.01 | S. cerevisiae deletion strains, locus YPL256C, strain CLN2, stronger effect = lower value 0.982 | S. cerevisiae deletion strains, locus YPR119W, strain clb2, stronger effect = lower value 0.987 | S. cerevisiae deletion strains, locus YPR141C, strain kar3, stronger effect = lower value 0.993 | S. cerevisiae deletion strains, locus YPR163C, strain tif3, stronger effect = lower value 0.992 | S. cerevisiae deletion strains, locus YPR167C, strain met16, stronger effect = lower value 0.987 | S. cerevisiae deletion strains, strain wtn01, stronger effect = lower value 0.97 | S. cerevisiae strains, strain wild type, stronger effect = lower value 1.03
